Test results from the supplement of paper PMC12819154, “High-throughput peptide-centric local stability assay extends protein–ligand identification to membrane proteins, tissues and bacteria” (Nature Structural & Molecular Biology, 2025).

compound: Nc1ncnc2c1ncn2[C@@H]1O[C@H](COP(=O)(O)OP(=O)(O)OP(=O)(O)O)[C@@H](O)[C@H]1O [adenosine 5'-triphosphate]; test: log2 fold change of tryptic peptide abundance, ligand vs vehicle (limited proteolysis) (log2 ratio); higher = more trypsin-susceptible (destabilized); settings: ligand concentration: 5 mM; sample: E. coli desalted lysate; replicate design: treated before aliquoting
Experimental: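 HT-PELSA: desalted E. coli K-12 BW25113 lysate (with 12 mM MgCl2) incubated with 5 mM ATP (pH 7) or water for 30 min at 25 C, then a 4 min trypsin pulse at 22 C. Peptides were quantified by DIA-MS (4 replicates). Value is the peptide log2 fold change (treated/control); negative = stabilized. Scale: negative = ligand-stabilized region.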
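Also: lysate desalted by size exclusion to strip endogenous ATP, peptide intensities built from DIA-NN precursor signals, and peptides missing any value discarded before comparison.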

Chain of UniProt P04995 (P04995 whole entry): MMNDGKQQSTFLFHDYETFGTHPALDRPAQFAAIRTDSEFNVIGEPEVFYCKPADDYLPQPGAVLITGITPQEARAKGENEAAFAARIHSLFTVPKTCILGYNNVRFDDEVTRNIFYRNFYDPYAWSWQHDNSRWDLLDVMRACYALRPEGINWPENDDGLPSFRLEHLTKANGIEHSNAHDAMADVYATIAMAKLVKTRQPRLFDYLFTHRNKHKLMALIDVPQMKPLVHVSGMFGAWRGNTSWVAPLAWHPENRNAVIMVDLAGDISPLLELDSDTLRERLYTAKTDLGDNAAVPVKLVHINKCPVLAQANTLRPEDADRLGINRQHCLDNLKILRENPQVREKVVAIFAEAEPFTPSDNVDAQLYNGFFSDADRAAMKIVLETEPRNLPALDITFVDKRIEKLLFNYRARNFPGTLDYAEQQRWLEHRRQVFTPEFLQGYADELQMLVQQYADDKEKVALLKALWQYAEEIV
Chain of UniProt P33919 (P33919 whole entry): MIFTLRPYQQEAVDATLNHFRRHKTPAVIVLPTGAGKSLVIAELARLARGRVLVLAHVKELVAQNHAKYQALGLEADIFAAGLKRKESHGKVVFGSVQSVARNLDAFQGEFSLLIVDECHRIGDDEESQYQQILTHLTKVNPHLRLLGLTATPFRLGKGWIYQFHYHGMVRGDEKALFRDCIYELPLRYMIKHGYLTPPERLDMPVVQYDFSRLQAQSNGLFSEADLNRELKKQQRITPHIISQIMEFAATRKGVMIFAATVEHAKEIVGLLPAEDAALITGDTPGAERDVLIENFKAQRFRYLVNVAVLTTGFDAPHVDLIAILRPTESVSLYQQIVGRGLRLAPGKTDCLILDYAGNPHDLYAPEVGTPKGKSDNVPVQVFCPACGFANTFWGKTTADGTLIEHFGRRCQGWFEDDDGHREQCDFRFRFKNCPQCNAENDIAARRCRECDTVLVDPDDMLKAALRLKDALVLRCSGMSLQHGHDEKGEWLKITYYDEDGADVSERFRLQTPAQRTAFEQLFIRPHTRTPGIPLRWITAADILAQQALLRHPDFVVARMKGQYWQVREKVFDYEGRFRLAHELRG
Chain of UniProt P37692 (P37692 whole entry): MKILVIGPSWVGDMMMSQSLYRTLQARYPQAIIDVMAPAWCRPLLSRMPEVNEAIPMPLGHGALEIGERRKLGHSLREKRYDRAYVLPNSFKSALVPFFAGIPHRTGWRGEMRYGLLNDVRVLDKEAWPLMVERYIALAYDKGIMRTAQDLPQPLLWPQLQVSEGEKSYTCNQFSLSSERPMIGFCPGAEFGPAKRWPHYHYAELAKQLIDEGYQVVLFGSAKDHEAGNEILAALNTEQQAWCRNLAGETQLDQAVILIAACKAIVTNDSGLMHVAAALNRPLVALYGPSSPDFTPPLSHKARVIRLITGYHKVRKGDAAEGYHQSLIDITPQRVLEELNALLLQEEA
Chain of UniProt P37636 (P37636 whole entry): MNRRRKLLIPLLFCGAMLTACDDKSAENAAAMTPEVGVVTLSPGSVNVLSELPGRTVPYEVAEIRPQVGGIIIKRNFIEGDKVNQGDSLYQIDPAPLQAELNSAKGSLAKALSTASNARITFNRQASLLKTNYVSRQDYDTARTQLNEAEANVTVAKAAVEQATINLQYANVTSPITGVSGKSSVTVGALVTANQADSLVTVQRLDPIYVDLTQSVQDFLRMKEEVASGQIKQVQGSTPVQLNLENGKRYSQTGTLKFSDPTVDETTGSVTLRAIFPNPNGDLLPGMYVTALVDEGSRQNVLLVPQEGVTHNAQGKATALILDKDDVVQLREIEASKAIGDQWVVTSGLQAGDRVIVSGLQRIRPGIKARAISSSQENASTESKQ
Chain of UniProt P37685 (P37685 whole entry): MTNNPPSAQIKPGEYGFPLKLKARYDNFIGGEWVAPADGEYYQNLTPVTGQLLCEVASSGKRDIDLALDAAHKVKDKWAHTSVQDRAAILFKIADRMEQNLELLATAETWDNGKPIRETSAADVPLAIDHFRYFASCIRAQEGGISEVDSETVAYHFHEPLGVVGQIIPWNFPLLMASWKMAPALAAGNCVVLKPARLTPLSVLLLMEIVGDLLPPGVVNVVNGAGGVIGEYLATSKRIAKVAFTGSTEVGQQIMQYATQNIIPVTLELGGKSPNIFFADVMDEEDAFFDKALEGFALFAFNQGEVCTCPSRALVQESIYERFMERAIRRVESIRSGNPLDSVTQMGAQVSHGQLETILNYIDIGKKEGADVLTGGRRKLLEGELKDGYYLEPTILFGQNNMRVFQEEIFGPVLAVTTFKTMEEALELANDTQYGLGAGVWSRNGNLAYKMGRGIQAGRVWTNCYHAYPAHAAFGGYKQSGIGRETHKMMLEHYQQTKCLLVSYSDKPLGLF
Chain of UniProt Q46861 (Q46861 whole entry): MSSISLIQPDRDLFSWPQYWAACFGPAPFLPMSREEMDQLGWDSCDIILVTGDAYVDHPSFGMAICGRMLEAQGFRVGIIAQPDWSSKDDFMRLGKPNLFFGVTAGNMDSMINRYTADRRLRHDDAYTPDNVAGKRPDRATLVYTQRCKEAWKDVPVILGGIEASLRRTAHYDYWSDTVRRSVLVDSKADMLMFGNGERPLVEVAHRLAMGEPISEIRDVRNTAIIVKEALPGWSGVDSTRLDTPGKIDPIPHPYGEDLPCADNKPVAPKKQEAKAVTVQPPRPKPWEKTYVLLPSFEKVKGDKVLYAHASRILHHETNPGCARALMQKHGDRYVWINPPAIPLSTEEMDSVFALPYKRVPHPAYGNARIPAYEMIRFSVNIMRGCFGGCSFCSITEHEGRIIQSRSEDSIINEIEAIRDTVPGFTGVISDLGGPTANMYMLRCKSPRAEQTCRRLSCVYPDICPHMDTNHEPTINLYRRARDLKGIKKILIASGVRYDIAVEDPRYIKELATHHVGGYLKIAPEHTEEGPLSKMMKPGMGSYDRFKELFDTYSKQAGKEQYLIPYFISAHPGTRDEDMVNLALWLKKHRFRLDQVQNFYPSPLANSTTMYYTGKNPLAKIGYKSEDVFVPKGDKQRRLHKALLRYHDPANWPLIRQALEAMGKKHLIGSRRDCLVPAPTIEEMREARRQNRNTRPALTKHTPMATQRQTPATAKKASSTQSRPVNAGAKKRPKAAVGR
Chain of UniProt P0AD57 (P0AD57 whole entry): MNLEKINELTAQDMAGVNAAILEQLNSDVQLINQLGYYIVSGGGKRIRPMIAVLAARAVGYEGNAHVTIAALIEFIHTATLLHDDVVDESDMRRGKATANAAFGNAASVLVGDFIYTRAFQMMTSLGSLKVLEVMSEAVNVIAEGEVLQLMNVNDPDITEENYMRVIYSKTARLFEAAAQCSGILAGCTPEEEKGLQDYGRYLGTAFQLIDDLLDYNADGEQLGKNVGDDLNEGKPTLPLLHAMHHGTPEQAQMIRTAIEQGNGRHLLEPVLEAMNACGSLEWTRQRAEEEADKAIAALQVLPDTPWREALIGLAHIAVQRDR
Chain of UniProt P25553 (P25553 whole entry): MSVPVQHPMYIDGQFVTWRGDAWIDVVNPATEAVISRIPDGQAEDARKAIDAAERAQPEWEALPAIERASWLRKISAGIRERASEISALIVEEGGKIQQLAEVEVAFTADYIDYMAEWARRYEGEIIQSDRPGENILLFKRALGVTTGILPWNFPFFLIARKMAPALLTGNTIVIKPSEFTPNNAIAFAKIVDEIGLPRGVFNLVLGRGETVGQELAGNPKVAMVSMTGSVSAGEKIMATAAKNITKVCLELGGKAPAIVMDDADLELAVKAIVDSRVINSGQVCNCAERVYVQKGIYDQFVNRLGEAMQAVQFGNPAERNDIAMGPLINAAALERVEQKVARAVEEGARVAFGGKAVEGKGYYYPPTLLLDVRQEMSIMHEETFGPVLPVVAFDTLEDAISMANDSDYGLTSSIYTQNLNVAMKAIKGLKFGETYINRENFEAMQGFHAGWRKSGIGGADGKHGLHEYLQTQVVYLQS
Chain of UniProt P42603 (P42603 whole entry): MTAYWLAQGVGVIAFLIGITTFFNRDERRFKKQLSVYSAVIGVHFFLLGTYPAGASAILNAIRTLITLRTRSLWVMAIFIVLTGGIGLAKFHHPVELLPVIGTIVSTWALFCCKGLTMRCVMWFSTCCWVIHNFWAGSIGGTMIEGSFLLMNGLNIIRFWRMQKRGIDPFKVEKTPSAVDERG
Chain of UniProt P21499 (P21499 whole entry): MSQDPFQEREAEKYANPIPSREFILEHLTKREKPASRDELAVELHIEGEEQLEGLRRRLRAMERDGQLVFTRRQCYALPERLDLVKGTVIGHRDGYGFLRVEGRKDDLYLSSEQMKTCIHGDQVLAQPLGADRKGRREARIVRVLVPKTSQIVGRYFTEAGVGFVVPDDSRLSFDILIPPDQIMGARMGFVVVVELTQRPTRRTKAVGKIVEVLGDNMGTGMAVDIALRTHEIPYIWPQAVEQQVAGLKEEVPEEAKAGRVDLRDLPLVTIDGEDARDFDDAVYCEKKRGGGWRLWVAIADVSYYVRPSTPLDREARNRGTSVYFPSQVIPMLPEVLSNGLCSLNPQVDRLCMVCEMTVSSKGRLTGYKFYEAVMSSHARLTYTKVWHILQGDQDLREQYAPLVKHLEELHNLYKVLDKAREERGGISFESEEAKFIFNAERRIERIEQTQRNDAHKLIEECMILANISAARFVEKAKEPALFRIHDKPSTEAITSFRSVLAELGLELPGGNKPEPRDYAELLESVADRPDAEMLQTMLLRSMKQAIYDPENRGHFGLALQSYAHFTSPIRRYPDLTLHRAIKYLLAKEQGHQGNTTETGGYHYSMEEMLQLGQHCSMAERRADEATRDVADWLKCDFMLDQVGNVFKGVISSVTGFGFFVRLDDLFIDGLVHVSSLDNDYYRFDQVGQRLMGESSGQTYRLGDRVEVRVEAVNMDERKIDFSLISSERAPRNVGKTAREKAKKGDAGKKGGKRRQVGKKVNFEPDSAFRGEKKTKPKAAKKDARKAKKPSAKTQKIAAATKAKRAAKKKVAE

Target	log2 fold change
UniProt P37636 (peptide sequence: QDYDTAR, peptide start residue: 137)	0.264
UniProt P33919 (peptide sequence: LLGLTATPFR, peptide start residue: 146)	-1.8
UniProt P25553 (peptide sequence: VAFGGKAVEGK, peptide start residue: 351)	1.48
UniProt P77721 (peptide sequence: VVSTGGELNK, peptide start residue: 138)	-0.442
UniProt P42603 (peptide sequence: TPSAVDER, peptide start residue: 175)	-0.551
UniProt P37692 (peptide sequence: AYVLPNSFK, peptide start residue: 84)	-1.08
UniProt P04995 (peptide sequence: TDLGDNAAVPVK, peptide start residue: 288)	0.472
UniProt P37685 (peptide sequence: MMLEHYQQTK, peptide start residue: 489)	-0.646
UniProt P21499 (peptide sequence: DGQLVFTR, peptide start residue: 65)	-0.675
UniProt Q46861 (peptide sequence: EALPGWSGVDSTRLDTPGK, peptide start residue: 229)	0.959
UniProt P0AD57 (peptide sequence: QRAEEEADKAIAALQVLPDTPWR, peptide start residue: 286)	0.56
